This is one part of a sample in which hits are shown more often than they occur.
MgrA-DNA mod: S. aureus MgrA activity modulators, primary screen, biochemical, S. aureus Newman, fluorescence polarization; actives 0.13% (n = 84,000); MgrA-DNA binding; inhibition, % (concentration not given with the values); AID 602314, 2012; in the data active means inhibition above about 30%, passing the limit was not always enough;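 further: 0% = protein plus DNA without compound and 100% = DNA alone without protein; higher means less MgrA bound to DNA so lower polarization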
Starred values were filed as active, the others as inactive.

SMILES	MgrA-DNA mod
CCN(CC)c1ccc2c3c(c(=O)oc2c1)C(c1cc2c(C)cc(C)cc2[nH]c1=O)C(C#N)=C(N)O3 (configuration not stated)	21.8
O=C1NC(=O)N(c2ccccc2)C(=O)/C1=C/c1ccco1	16.7
O=C1CN=C(c2ccccc2)c2c(sc3c2CCCC3)N1CCN1CCOCC1	-4.8
CN1CCc2[nH]c(=S)c(C#N)c(-c3ccccc3)c2C1	10.4
CN1C(=O)NC(=O)/C(=C/c2ccco2)C1=O	12.2
CN1CCc2c(C#N)c(N)n(N)c(=S)c2C1	161.2*
CC1CN=C(Nc2ccc(C(C)C)cc2)S1 (configuration not stated)	-0.8
O=C1NC(=S)N(c2ccccc2)C(=O)/C1=C/C=C/c1ccco1	80.2*
CC12C/C(=C\c3ccccc3)C(=O)C[C@]1(C)CCC1C2CCC2(C)C1CC[C@]2(C)O (some centres not stated)	0.8
CN1CCc2c(C#N)c(Cl)nc(NCc3ccccc3)c2C1	-0.8

Compound activity deposited in PubChem by ICCB-Longwood Screening Facility, Harvard Medical School.
